# Values joined by “and” are separate entries in the source; they are usually repeats but may differ in a detail not shown here. Equal entries are not always repeated. Some compounds were tested as several samples or in several runs, with calls that do not always agree. Active and inactive are the calls of the source. The calls were made as follows: active = hit-call score of the fitted dose curve at least 0.9, where 1 is the maximum; inactive = score below 0.9.
# Read-out: CD69, CD69 (gene 969)
# Assay: BSK_SAg_CD69: BioMAP Diversity Plus: SAg Assay for CD69 Biomarker Activity (AID 2283089);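 as to AC50: cell surface CD69 protein quantified by ELISA with fluorescence detection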
# Settings: primary human HUVEC with PBMC; actives raise or lower the signal
# Outline: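 ELISA, fluorescence read-out: CD69 on human umbilical vein endothelial cell + PBMC co-culture, 24 h post-dosing. Gain or loss of signal fitted bidirectionally against DMSO baseline.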
# E-selectin (Homo sapiens), sequence (P16581 whole entry, looked up): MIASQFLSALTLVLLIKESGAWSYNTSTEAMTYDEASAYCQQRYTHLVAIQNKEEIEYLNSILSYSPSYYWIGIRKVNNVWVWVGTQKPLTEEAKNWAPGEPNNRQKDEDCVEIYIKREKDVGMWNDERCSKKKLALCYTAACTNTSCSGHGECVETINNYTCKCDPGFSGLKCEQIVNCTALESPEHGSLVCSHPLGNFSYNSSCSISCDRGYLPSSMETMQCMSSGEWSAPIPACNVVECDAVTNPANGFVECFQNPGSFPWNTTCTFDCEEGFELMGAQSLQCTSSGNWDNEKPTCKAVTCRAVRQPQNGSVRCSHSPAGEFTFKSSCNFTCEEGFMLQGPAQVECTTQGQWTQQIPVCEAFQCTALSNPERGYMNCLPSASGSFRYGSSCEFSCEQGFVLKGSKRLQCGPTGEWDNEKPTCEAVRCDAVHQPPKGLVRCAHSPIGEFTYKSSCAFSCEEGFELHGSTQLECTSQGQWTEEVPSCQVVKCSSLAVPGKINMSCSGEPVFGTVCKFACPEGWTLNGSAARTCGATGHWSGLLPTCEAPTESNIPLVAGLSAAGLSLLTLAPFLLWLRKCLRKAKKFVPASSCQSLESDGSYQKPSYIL
SMILES,outcome,AC50
O=C(c1ccccc1)C1CCCCC1,inactive,–
S=C(S)NCCNC(=S)S.[Mn+2].[S-]C([S-])=NCCN=C([S-])[S-].[Zn+2],inactive,–
OB(O)O,inactive,–
CCN(Cc1c(F)cccc1Cl)c1c([N+](=O)[O-])cc(C(F)(F)F)cc1[N+](=O)[O-],inactive,–
CCCCC(CC)COC(=O)c1ccccc1C(=O)O (stereo unspecified),inactive,–
c1ccc(Nc2ccccc2)cc1,inactive,–
CCOC(=O)C(C)Oc1ccc(Oc2cnc3cc(Cl)ccc3n2)cc1 (stereo unspecified),inactive,–
CC(C)CCCCCCc1ccc(O)cc1,–,10.7 µM (active)
N#CSCSc1nc2ccccc2s1,–,3.12 µM (active) and 6.36 µM (active)
CCCN(CCC)c1c([N+](=O)[O-])cc(C(F)(F)F)c(N)c1[N+](=O)[O-],inactive,–
O=C(O)c1ccccc1,inactive,–
O=C(O)C1(C(=O)Nc2ccc(Cl)cc2Cl)CC1,–,9.21 µM (active)
CC(=O)S[C@@H]1CC2=CC(=O)CC[C@]2(C)[C@H]2CC[C@@]3(C)[C@@H](CC[C@@]34CCC(=O)O4)[C@H]12,–,13.9 µM (active)
CCCN(CCC)C(=O)SCC,inactive,–
Cc1nn(C)c(Oc2ccccc2)c1C=NOCc1ccc(C(=O)OC(C)(C)C)cc1,–,4.1 µM (active)
CCCCOCCOCCOCc1cc2c(cc1CCC)OCO2,inactive,–
CC1(C)C(C=C(Cl)Cl)C1C(=O)OCc1cccc(Oc2ccccc2)c1 (stereo unspecified),–,14.7 µM (active)
CCOC(=O)C(C)Oc1ccc(Oc2nc3ccc(Cl)cc3o2)cc1 (stereo unspecified),inactive,–
CCC(O)=C1C(=O)CC(C(=O)O)CC1=O (stereo unspecified),inactive,–
CCSC(=O)N(CC(C)C)CC(C)C,inactive,–
C[C@]12CC[C@@H]3c4ccc(O)cc4C[C@@H](CCCCCCCCCS(=O)CCCC(F)(F)C(F)(F)F)[C@H]3[C@@H]1CC[C@@H]2O (stereo partly specified),inactive,–
COC(=O)c1ccc(I)cc1S(=O)(=O)NC(=O)Nc1nc(C)nc(OC)n1,inactive,–
C#C[C@]1(O)CC[C@H]2[C@@H]3CCC4=CC(=O)CC[C@@H]4[C@H]3CC[C@@]21CC,inactive,–
CCOC(=O)c1ccc(O)cc1,inactive,–
c1ccc2[nH]c(-c3cscn3)nc2c1,inactive,–
CCNc1nc(N)nc(Cl)n1,inactive,–
CCCCOC(=O)C(C)Oc1ccc(Oc2ccc(C(F)(F)F)cn2)cc1 (stereo unspecified),inactive,–
CCOC(=O)NCCOc1ccc(Oc2ccccc2)cc1,–,25.3 µM (active)
CSC(=O)c1cccc2nnsc12,inactive,–
CC(C)(c1ccc(O)cc1)c1ccc(O)cc1,inactive,–

# Read-out: Monocyte Chemoattractant Protein-1 (MCP1), CCL2 (gene 6347)
# Assay: BSK_SAg_MCP1: BioMAP Diversity Plus: SAg Assay for Monocyte Chemoattractant Protein-1 (MCP1) Biomarker Activity (AID 2283090)
# Settings: primary human HUVEC with PBMC; actives raise or lower the signal
# Outline: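 MCP-1 levels in the endothelial–PBMC SAg co-culture were quantified by ELISA at 24 h post-dosing; both increases and decreases versus DMSO scored. Cytotoxicity monitored by SRB total protein in parallel cultures.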
SMILES,outcome,AC50
O=C(c1ccccc1)C1CCCCC1,inactive,–
OB(O)O,inactive,–
CCN(Cc1c(F)cccc1Cl)c1c([N+](=O)[O-])cc(C(F)(F)F)cc1[N+](=O)[O-],inactive,–
CCCCC(CC)COC(=O)c1ccccc1C(=O)O (stereo unspecified),inactive,–
c1ccc(Nc2ccccc2)cc1,inactive,–
CCOC(=O)C(C)Oc1ccc(Oc2cnc3cc(Cl)ccc3n2)cc1 (stereo unspecified),inactive,–
CC(C)CCCCCCc1ccc(O)cc1,–,6.52 µM (active)
CCCN(CCC)c1c([N+](=O)[O-])cc(C(F)(F)F)c(N)c1[N+](=O)[O-],–,31 µM (active)
O=C(O)C1(C(=O)Nc2ccc(Cl)cc2Cl)CC1,inactive,–
CCCN(CCC)C(=O)SCC,inactive,–
CC1(C)C(C=C(Cl)Cl)C1C(=O)OCc1cccc(Oc2ccccc2)c1 (stereo unspecified),inactive,–
CCOC(=O)C(C)Oc1ccc(Oc2nc3ccc(Cl)cc3o2)cc1 (stereo unspecified),–,20 µM (active)
COC(=O)c1ccc(I)cc1S(=O)(=O)NC(=O)Nc1nc(C)nc(OC)n1,inactive,–
C#C[C@]1(O)CC[C@H]2[C@@H]3CCC4=CC(=O)CC[C@@H]4[C@H]3CC[C@@]21CC,inactive,–
CCOC(=O)c1ccc(O)cc1,inactive,–
c1ccc2[nH]c(-c3cscn3)nc2c1,inactive,–
CCCCOC(=O)C(C)Oc1ccc(Oc2ccc(C(F)(F)F)cn2)cc1 (stereo unspecified),inactive,–
CCOC(=O)NCCOc1ccc(Oc2ccccc2)cc1,–,26.9 µM (active)
CSC(=O)c1cccc2nnsc12,inactive,–

# Read-out: E-selectin (Homo sapiens) (UniProt P16581)
# Assay: BSK_SAg_Eselectin: BioMAP Diversity Plus: SAg Assay for Eselectin Biomarker Activity (AID 2283091)
# Settings: primary human HUVEC with PBMC; actives raise or lower the signal
# Outline: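 Endpoint values derive from bidirectional fitting relative to DMSO, using ELISA-measured E-selectin in a human vascular co-culture (umbilical vein endothelium plus PBMC) sampled 24 h after dosing.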
SMILES,outcome,AC50
O=C(c1ccccc1)C1CCCCC1,inactive,–
S=C(S)NCCNC(=S)S.[Mn+2].[S-]C([S-])=NCCN=C([S-])[S-].[Zn+2],inactive,12.4 µM (active)
OB(O)O,inactive,–
CCN(Cc1c(F)cccc1Cl)c1c([N+](=O)[O-])cc(C(F)(F)F)cc1[N+](=O)[O-],inactive,–
CCCCC(CC)COC(=O)c1ccccc1C(=O)O (stereo unspecified),inactive,–
c1ccc(Nc2ccccc2)cc1,inactive,–
CCOC(=O)C(C)Oc1ccc(Oc2cnc3cc(Cl)ccc3n2)cc1 (stereo unspecified),inactive,–
CC(C)CCCCCCc1ccc(O)cc1,–,9.34 µM (active)
N#CSCSc1nc2ccccc2s1,–,5.69 µM (active) and 8.52 µM (active)
CCCN(CCC)c1c([N+](=O)[O-])cc(C(F)(F)F)c(N)c1[N+](=O)[O-],–,29.3 µM (active)
O=C(O)c1ccccc1,inactive,–
O=C(O)C1(C(=O)Nc2ccc(Cl)cc2Cl)CC1,inactive,–
CC(=O)S[C@@H]1CC2=CC(=O)CC[C@]2(C)[C@H]2CC[C@@]3(C)[C@@H](CC[C@@]34CCC(=O)O4)[C@H]12,–,14.9 µM (active)
CCCN(CCC)C(=O)SCC,inactive,–
Cc1nn(C)c(Oc2ccccc2)c1C=NOCc1ccc(C(=O)OC(C)(C)C)cc1,–,4.27 µM (active)
CCCCOCCOCCOCc1cc2c(cc1CCC)OCO2,inactive,–
CC1(C)C(C=C(Cl)Cl)C1C(=O)OCc1cccc(Oc2ccccc2)c1 (stereo unspecified),inactive,–
CCOC(=O)C(C)Oc1ccc(Oc2nc3ccc(Cl)cc3o2)cc1 (stereo unspecified),–,20 µM (active)
CCC(O)=C1C(=O)CC(C(=O)O)CC1=O (stereo unspecified),inactive,–
CCSC(=O)N(CC(C)C)CC(C)C,inactive,–
C[C@]12CC[C@@H]3c4ccc(O)cc4C[C@@H](CCCCCCCCCS(=O)CCCC(F)(F)C(F)(F)F)[C@H]3[C@@H]1CC[C@@H]2O (stereo partly specified),–,3.51 µM (active)
COC(=O)c1ccc(I)cc1S(=O)(=O)NC(=O)Nc1nc(C)nc(OC)n1,inactive,–
C#C[C@]1(O)CC[C@H]2[C@@H]3CCC4=CC(=O)CC[C@@H]4[C@H]3CC[C@@]21CC,inactive,–
CCOC(=O)c1ccc(O)cc1,inactive,–
c1ccc2[nH]c(-c3cscn3)nc2c1,inactive,–
CCNc1nc(N)nc(Cl)n1,inactive,–
CCCCOC(=O)C(C)Oc1ccc(Oc2ccc(C(F)(F)F)cn2)cc1 (stereo unspecified),inactive,–
CCOC(=O)NCCOc1ccc(Oc2ccccc2)cc1,–,31.8 µM (active)
CSC(=O)c1cccc2nnsc12,inactive,–
CC(C)(c1ccc(O)cc1)c1ccc(O)cc1,inactive,24.9 µM (active)
